D2 PAM-1: HTS Assay for Positive Allosteric Modulators of the Human D2 Dopamine Receptor: Primary Screen for Potentiators; D(2) dopamine receptor (Homo sapiens), P14416; HEK293 T-REx D2, calcium flux, EC20 dopamine potentiation; potentiation, % at 10 µM; hit rate 0.34% among 340,000; AID 485347, 2010;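 active = potentiation over 3 SD above the plate norm, cut at about 30% in these data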
Target sequence (P14416 whole entry, looked up): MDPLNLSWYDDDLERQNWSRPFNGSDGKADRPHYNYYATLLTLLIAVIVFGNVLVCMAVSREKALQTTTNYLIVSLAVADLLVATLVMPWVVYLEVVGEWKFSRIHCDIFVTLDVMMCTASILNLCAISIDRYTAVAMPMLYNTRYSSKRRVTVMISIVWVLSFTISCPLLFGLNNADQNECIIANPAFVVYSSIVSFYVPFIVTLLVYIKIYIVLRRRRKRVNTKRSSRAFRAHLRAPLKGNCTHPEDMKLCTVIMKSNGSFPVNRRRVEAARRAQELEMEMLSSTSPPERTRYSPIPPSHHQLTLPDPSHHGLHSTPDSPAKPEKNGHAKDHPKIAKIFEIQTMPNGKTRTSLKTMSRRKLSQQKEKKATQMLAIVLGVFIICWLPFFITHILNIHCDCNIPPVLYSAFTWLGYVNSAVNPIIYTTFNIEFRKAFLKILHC
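Using a no-wash calcium dye in inducible, force-coupled HEK293 Trex cells expressing D2, we tracked fluorescence each second for 180 s after compound, then for 180 s after EC20 dopamine to detect augmented signalling.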
D2 ag-1: HTS Assay for Allosteric Agonists of the Human D2 Dopamine Receptor: Primary Screen for Agonists; hit rate 0.53% among 340,000; activation, % at 2 µM; HEK293 T-REx D2 cells, calcium flux agonist mode; D(2) dopamine receptor (Homo sapiens), P14416;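 active = activation over 3 SD above normal in the single-dose calcium agonist read, cut at about 30% in these data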
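Calcium-flux readout, 1 cycle/sec over 180 s following compound pin transfer, in inducible HEK293 Trex D2 cells (force-coupled); dopamine controls included. Positive calcium responses during this window marked compounds as potential agonists.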
D2 PAM-2: Beta-Arrestin HTS for Positive Allosteric Modulators of the Human D2 Dopamine Receptor: Potentiators | DiscoveRx D2 beta-arrestin cells, luminescence, 90 min; 100% = 57 uM dopamine signal | AID 624464, 2012 | D(2) dopamine receptor (Homo sapiens), P14416 | potentiation, % (no concentration beside the values) | hit rate 0.23% among 360,000; in the data active = potentiation above about 50%
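PathHunter D2 cells, attached overnight at 37 deg C, received compound in DMSO plus dopamine at EC20 (50 nM final) for 90 min at 37 deg C. Beta-arrestin recruitment was read as luminescence after 1 h with detection reagent at ambient temperature.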
LDHA inh: qHTS assay for inhibitors of human lactate dehydrogenase. L-lactate dehydrogenase A chain (Homo sapiens), P00338. purified LDHA, NADH/diaphorase-resazurin fluorescence; active compounds read low. activity change, % (values are at about 110 or 230 µM). hit rate 0.15% among 480,000; in the data active = activity change below about -30%
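LDH5 2 nM; NADH 0.06 mM, pyruvate 0.2 mM; 200 mM Tris pH 7.4, EDTA, Tween-20; 5 min RT. Detection: diaphorase 0.133 mg/mL + resazurin 37 µM, fluorescence ex540/em590 at 0 and 20 min; normalized to enzyme-free and DMSO wells.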
D2 ag-2: Beta-Arrestin HTS for Positive Allosteric Modulators of the Human D2 Dopamine Receptor: Agonists. AID 624465, 2012. DiscoveRx PathHunter D2 beta-arrestin, luminescence, 90 min; 100% = 57 uM dopamine signal. activation, % (no concentration beside the values). hit rate 0.084% among 360,000. D(2) dopamine receptor (Homo sapiens), P14416; in the data active = activation above about 40%
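Agonist mode: compounds alone added to overnight-plated D2 PathHunter cells for 90 min at 37 C, with 57 uM final dopamine (EC100) defining full response. Beta-arrestin recruitment detected by chemiluminescent reagent, read after 1 h at ambient temperature.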
D2 antag: HTS Assay for Allosteric Antagonists of the Human D2 Dopamine Receptor: Primary Screen for Antagonists | hit rate 2% among 340,000 | inhibition, % at 10 µM | HEK293 TREx D2 cells, calcium flux, dopamine EC80 | D(2) dopamine receptor (Homo sapiens), P14416 | AID 485344, 2010; in the data active = inhibition above about 30%; inactive = below that, where a call was filed
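Read-out: kinetic calcium fluorescence (1 cycle/s) in inducible HEK293 T-REx D2 cells after an EC80 dopamine addition that followed 180 s compound preincubation. Loss of the dopamine response indicates antagonism.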
Numbers stand for hits; – = inactive; ? = inconclusive; · = not tested or not shown. In the library only some 2.1% were active in any assay of this set; here they are far more common.

SMILES	D2 PAM-1	D2 ag-1	D2 PAM-2	LDHA inh	D2 ag-2	D2 antag
CSCCC(NC(=O)c1ccccc1)C(=O)NC1CC1 (stereo not given)	–	–	–	–	–	–
CCOC(=O)C(C)Oc1ccc2c(=O)c(Oc3ccc(C(=O)OC)cc3)c(C)oc2c1 (stereo not given)	·	·	·	–	·	·
CC(C)(C)NC(=O)C1CCCN(S(=O)(=O)c2ccc(-n3cnnn3)cc2)C1 (stereo not given)	–	–	–	–	–	32.0
N/C(Cc1ccc(Cl)cc1)=N\OC(=O)c1ccccc1	–	–	68	–	?	–
CC(C)c1ccc(NS(=O)(=O)c2ccc3c(c2)-c2oncc2CO3)cc1	·	·	·	–	·	·
COc1cccc(NC(=O)CSc2nnc(Cc3cccn3C)n2-c2ccc(F)cc2)c1	–	–	–	–	–	–
COc1ccccc1-c1c(C)[nH]n2c(=O)c(Cc3ccccc3)c(C)nc12	–	–	–	–	–	54
Cc1ccc(-c2nc(CS(=O)(=O)CC3CCCO3)co2)c(C)c1 (stereo not given)	·	·	·	–	·	·
Cc1oc(-c2ccccc2F)nc1CSCC(=O)NCCc1ccccc1	–	·	·	–	·	·
CC(C)CCn1c(N2CCCC2)nc2c1c(=O)n(C)c(=O)n2C	–	–	–	–	–	–
CC(OC(=O)Cc1n[nH]c(=O)c2ccccc12)C(=O)c1ccc2c(c1)CCC2 (stereo not given)	·	·	·	–	·	·
CCCCc1nc2ccccc2c(NC(=O)CN2CCCC2)c1CCC	–	·	–	-35	–	·
COc1ccccc1NC(=O)Nc1nc(CC(=O)Nc2cc(F)ccc2F)cs1	–	–	56	–	–	–
O=C1ON=C(c2ccccc2[N+](=O)[O-])/C1=C/c1cccc([N+](=O)[O-])c1O	–	–	–	–	–	–
O=C(CC1SC(N2CCCCC2)=NC1=O)Nc1ccc(C(=O)O)cc1 (stereo not given)	–	–	–	–	–	–
O=C(Cn1c(=O)[nH]c2ccccc2c1=O)N1CCN(Cc2ccc3c(c2)OCO3)CC1	–	–	–	–	–	–
COc1cc(C2CC(=O)Oc3c2c(=O)[nH]c2ccccc32)cc(OC)c1OC (stereo not given)	–	–	·	–	·	·
CCOC(=O)N1CCC(NCCNC(=O)c2cccc(F)c2)CC1	–	–	–	–	–	60
Cc1[nH]c(=O)[nH]c(=O)c1S(=O)(=O)N1CCCC(C(=O)NCCc2ccc(Cl)cc2)C1 (stereo not given)	–	–	–	–	–	65
Cc1ccc(CNC(=O)C2(C)Oc3ccccc3NC2=O)cc1 (stereo not given)	–	–	–	–	–	–
OCCCN1CCN(CCOc2ccccc2-c2ccccc2)CC1	–	–	–	–	–	67
COC(=O)c1ccc(NC(=O)c2cn(-c3ccccc3)nc2-c2ccncc2)cc1	–	–	–	–	–	91
O=C1N(Cc2ccccc2)CCCC12CCCN(Cc1ccccc1)C2=O	–	–	–	–	–	–
O=C(NCc1ccccc1)c1onc(CSc2ccc(Cl)cc2)c1C(=O)NCC1CC1	–	–	–	–	–	–
CCOC(=O)C1CCCN(Cc2ccc(-c3ccccc3)cc2)C1 (stereo not given)	–	–	–	–	–	58
SMILES	D2 PAM-1	D2 ag-1	D2 PAM-2	LDHA inh	D2 ag-2	D2 antag
COc1cc(/C=C(/CC(=O)O)c2nc3ccccc3s2)cc(OC)c1	·	·	·	–	·	·
Cc1ccc(C(c2cc(Cl)c3cccnc3c2O)N2CCN(C)CC2)cc1 (stereo not given)	–	–	–	–	–	39
Cc1cccc(CNC(=O)C2CCC(=O)N(C3CC3)C2)c1 (stereo not given)	52	–	–	–	–	–
CCN(CCCc1ccccc1)CCCc1ccccc1	–	–	–	–	–	83
Cn1nnc(NC(=O)CSc2ccc(Cl)cc2)n1	–	–	–	–	–	39.8
CN1CCN(C2=Cc3ccccc3Sc3cc(F)ccc32)CC1	–	–	–	–	–	80.0
Cn1cc(/C=C2/CC(=O)N(c3ccc(C(=O)O)cc3)C2=O)c2ccccc21	·	·	·	–	·	·
O=C(O)COc1ccc(-c2nc(-c3ccccc3)c(-c3ccccc3)[nH]2)cc1	–	–	–	–	–	–
COc1ccc(OC)c(NC(=O)C(C)N2c3cccc4cccc(c34)S2(=O)=O)c1 (stereo not given)	–	–	–	–	–	34
CCOc1ccc(N2CC(O)(c3ccc(F)cc3)[N+]3=C2CCCC3)cc1 (stereo not given)	–	–	–	–	–	30
Cc1ccc(S(=O)(=O)N2CCN(C(=O)COC(=O)CNC(=O)c3ccccc3)CC2)c(C)c1	–	–	–	–	–	33
Cc1ccnc(SCCn2c(N3CCCCC3)nc3c2c(=O)[nH]c(=O)n3C)n1	31	–	·	·	·	–
CCc1cc2c(=O)c(-c3cnn(-c4ccccc4)c3)c(C(F)(F)F)oc2cc1O	·	·	·	–	·	·
Cn1cc(C(=O)NC2CCCCCC2)c(=O)c2cc(S(=O)(=O)N3CCCC3)ccc21	–	–	–	–	–	–
CC(=O)Nc1ccc(NC(=O)C2CCCN(S(=O)(=O)c3ccc(-n4cnnn4)cc3)C2)cc1 (stereo not given)	·	–	–	–	–	–
Cc1ccccc1NS(=O)(=O)c1cc2c(cc1C)NC(=O)CO2	–	–	–	–	–	–
COc1ccccc1NC(=O)Nc1ccc(-n2ccc(C(F)(F)F)n2)cc1	–	–	–	–	–	71
CCOC(=O)C1CCN(Cc2ccc(Cl)c(Cl)c2)CC1	–	–	–	–	–	–
CCOC(=O)c1sc(NC(NC(=O)c2ccco2)(C(=O)OC)C(F)(F)F)nc1C (stereo not given)	–	–	–	–	–	34
NC(=O)c1cc2ccccc2o/c1=N/NC(=O)c1cccc(Cl)c1	–	–	–	–	–	49
CC(OC(=O)c1ccc(CCNS(C)(=O)=O)cc1)C(=O)N1CCOCC1 (stereo not given)	·	·	·	–	·	·
O=C1C(NS(=O)(=O)c2cccs2)=C(N2CCOCC2)C(=O)c2ccccc21	–	–	–	–	–	38
Cn1c(SCC(=O)NCc2ccc3c(c2)OCO3)nnc1-c1c[nH]c2ccccc12	–	–	–	–	–	–
CCc1c(C)sc(NC(=S)N2CC(C)OC(C)C2)c1C(=O)OC (stereo not given)	–	–	68	–	–	–
